This passage reports activation results from PubChem BioAssay AID624168 (Sanford-Burnham Center for Chemical Genomics, 2012).

Where “and” joins values, the source holds several entries; their conditions need not be identical. Equal values may be shown once. Among all 360,000 compounds or so, about 800 (0.22%) were called active. This excerpt belongs to a sample that is enriched for actives. Values without a mark were called inactive.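 How the source made its calls: active means activation of at least 8% versus controls, or a plate z-score of at least 8; inactive means the rest.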

The nature of the assay: compounds raising alpha-dystroglycan glycosylation – uHTS, Pro5-aDG cells, AlphaScreen, primary screen (AID 624168).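 Further: Pro5 are CHO cells carrying HIG-tagged alpha-DG that lacks glycosylation.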 The following applies: alpha-DG glycosylation AlphaScreen (IIH6), at 10 µM, active compounds read high, 0% Pro5, 100% B10-LARGE cell signal. In general terms: Bead proximity is the source of the signal in Alpha formats.
As for `CCOC(=O)c1ccc(NC(=O)CS(=O)(=O)c2cn(CC)c3ccccc23)cc1`, the activation is -0.1%. To `O=C(N1CCCCC1)N1CCN(C(=O)N2CCCCC2)CC1` belongs -0.2%.

Consider `CC(C)Oc1cc(F)ccc1-c1cc(C(=O)Nc2ccc(F)cc2)[nH]n1`, for which the activation is 0%. To `CCOC(=O)C1(CCOc2ccccc2)CCN(C(=O)c2cncs2)CC1` belongs 0.1%. Then `O=C(Cn1ncc2c3ccccc3n(Cc3ccccc3)c2c1=O)NCc1ccccn1`, with -0.4%. Then `CCn1cc(CN2CCC(C(=O)Nc3cccc(-c4cccc(Cl)c4)c3)CC2)c(C)n1`, with 7.1% (active). Take `Cc1ccccc1OCc1nnc(SCC(=O)N2c3ccccc3Sc3ccc(Cl)cc32)o1`: the activation was 0.3%. For `Cc1c(CCOC(=O)CC23CC4CC(CC(C)(C4)C2)C3)sc[n+]1Cc1ccc([N+](=O)[O-])cc1`, the activation was 0.1% and -0.2%. To `Cc1ccc(C)c(C(=O)N2CCC(n3nccc3NC(=O)C3CC3)CC2)c1` belongs 0.3%; to `Cc1ccsc1C(=O)NCCc1ccco1`, -0.1%; to `Cc1nn(Cc2ccc(Cl)cc2)c(Cl)c1/C=N/NC(=O)CNc1ccccc1F`, 0.9%. To `CCOc1ccccc1Nc1nnc(SCC(=O)NCC2CCCO2)s1` (stereo not given) belongs 5.2% (active); to `COCc1c(C(=O)OCC(=O)Nc2ccc(OC(F)F)cc2)oc2ccccc12`, 0.1%.

Take `Cc1nn(-c2ccccc2)c2c1C(c1cccc([N+](=O)[O-])c1)N(c1ccccc1)C(=O)N2` (stereo not given): the activation was -0.2%. Then `O=C(Nc1nnc(S(=O)(=O)N2CCCCCC2)s1)c1cccc(Br)c1`, with -0.2%; and `CC(C#N)OC(=O)c1cccnc1SCC(=O)Nc1ccc2c(c1)OCO2` (stereo not given), with 0.5%; and `CC(C)Nc1ncnc2c1ncn2[C@H]1CN(Cc2ccncc2)C[C@@H](CO)O1`, with 0.2%. Then `CC(C)C(=O)NCC(c1cccs1)S(=O)(=O)c1ccc(F)cc1` (stereo not given), with 6.9% (active). To `O=C(Nc1ccc(-n2ccnc2P(=O)(O)c2ccccc2)cc1)c1ccccc1Br` belongs -0.1%.

As for `O=C(Nc1cccc(-c2cccc(Cl)c2)c1)C1CCN(C2CCC2)CC1`, the activation was 1.9%.

For the molecule `CC(NC(=O)c1cccc(S(=O)(=O)N2CCc3ccccc3C2)c1)c1ccco1` (stereo not given), the activation is 0.1%. As for `O=C(Cn1nnc(N2CCCCC2)n1)c1ccc(Cl)c(Cl)c1`, the activation is -0.1%. As to `CC(=O)N1CSCC1C(=O)O` (stereo not given), the activation is 0.1%. Take `O=C1C(=O)N(c2ccccc2)c2ccccc21`: the activation was 2.6%.

With `NC1=CC(=O)C(=O)c2cccnc21`, the activation is 4.9% (active). With `COc1ccc(NC(=O)COc2ccc(C(=O)c3ccc(F)cc3)cc2)cc1S(N)(=O)=O`, the activation was 0%. As to `COc1ccccc1N1CCN(C(=O)c2cc(=O)c3cc(C)cc(C)c3o2)CC1`, the activation is -0.2%. Then `Cc1ccsc1/C=N/NC(=O)Cc1cc(=O)[nH][nH]1`, with -0.1%; and `COc1cc(CNCCN(C)C)ccc1OCc1c(F)cccc1Cl`, with 8.5% (active); and `c1ccc2c(NC3C4CC5CC(C4)CC3C5)nc(N3CCOCC3)nc2c1` (stereo not given), with 0.7%. Consider `CC(=O)N/C(=C/c1ccc(OC(F)F)cc1)C(=O)O`, for which the activation is -0.4%. Regarding `CC1=C(C(=O)NC2CC(C)(C)Cc3c2cnn3-c2ccc(C)cc2)OCCO1` (stereo not given), the activation is 0.4%. Then `CCOCCCNC(=O)C1(O)c2cc(Br)ccc2NC(=O)N1c1ccc(C)c(C)c1` (stereo not given), with -0.2%; and `COc1c(C)cc(C(O)c2ncc(-c3cccc(C(F)(F)F)c3)[nH]2)cc1C` (stereo not given), with 0.3%; and `O=C(CN1CCN(Cc2ccccc2)CC1)Nc1ccc(F)c(F)c1`, with -0.1%. For the molecule `COc1cccc(C(=O)Nc2nnc(S(=O)(=O)N3CCOCC3)s2)c1`, the activation is -0.1%. For the molecule `O=C(Nc1nnc(-c2ccccc2)o1)c1cccc(S(=O)(=O)N2CCOCC2)c1`, the activation is 0.3%.

On to `COc1cccc(CN(C)CC2CCCN(CCc3ccc(Cl)cc3)C2)c1OC` (stereo not given), for which the activation is 0%. To `CN1CCN(S(=O)(=O)c2cccc(C(=O)Nc3cccc(S(N)(=O)=O)c3)c2)CC1` belongs -0.1%. To `O=S(=O)(c1ccc2ccccc2c1)N1CCN(S(=O)(=O)N2CCOCC2)CC1` belongs 0.1%. To `CCOC(=O)c1ccc(NC(=O)CCn2c(=O)oc3ccccc32)cc1` belongs 0%; to `CN(Cc1ccccc1)CC(O)COc1ccc(CNCc2cc3ccccc3s2)cc1` (stereo not given), 4.3% (active). For the molecule `CCOc1ccccc1Nc1nnc(SCC(=O)Nc2cc(C)on2)s1`, the activation is -0.2%.

`CCCn1c(=N)n(CC(=O)c2ccc(Cl)c(Cl)c2)c2ccccc21`: the activation is 9.7% (active).

For `Cc1ccccc1NC(=O)CCNS(=O)(=O)c1ccc2[nH]c(=O)oc2c1`, the activation is -0.2%. For `Cc1[nH][nH]c(=O)c1C(c1ccc(-c2ccc(Cl)cc2)o1)c1c(C)[nH][nH]c1=O`, the activation was 0%. To `COc1ccccc1C1SCCN1C(=O)c1ccc([N+](=O)[O-])cc1` (stereo not given) belongs 6.9% (active). To `COc1ccc(C2c3[nH]c4ccccc4c3C[C@H]3C(=O)N(CC(C)C)CC(=O)N23)c(OC)c1` (stereo not given in full) belongs 0.3%; to `CCc1noc(C)c1C(=O)N1CCCSC1=Nc1ccccc1OC`, -0.1%. Then `O=C(Nc1cccc(Br)c1)C1CC(=O)N(C2CCCC2)C1` (stereo not given), with 0%; and `Cc1ccc(C(NC(=O)C2CCN(CCOc3ccc(Cl)cc3Cl)CC2)c2ccccn2)cc1` (stereo not given), with 0.4%; and `Cc1ccc(S(=O)(=O)N2CCCCC2)cc1NC(=O)[C@@H]1CCCN1C(=O)c1cccs1`, with 0.1%.

`CC(Sc1nnc(-c2ccccc2F)n1C1CC1)C(N)=O` (stereo not given): the activation is 0.1%. To `CC1=CCC2C(=O)N(c3cccc(C(=O)NC(C)c4ccccc4)c3)C(=O)C2C1` (stereo not given) belongs 0%; to `COc1ccc(C23NCCN2C(=O)c2ccccc23)cc1` (stereo not given), -0.1%. As for `CC(NCc1ccccc1OC1CCCC1)c1ccccc1` (stereo not given), the activation is 0.5%. Then `Cc1[nH]c(C)c(S(=O)(=O)N2CCN(c3cccc(C(F)(F)F)c3)CC2)c1C(=O)N1CCCCC1`, with -0.4%; and `C[N+]1(CC(O)COc2ccccc2)CCN(C(=O)c2ccc([N+](=O)[O-])cc2)CC1` (stereo not given), with -0.2%. As for `CN(C)N1C(N)=C(C#N)C(c2ccc(Br)cc2)C2=C1CCCC2=O` (stereo not given), the activation was 0%. Turning to `Cc1ccc(NC(=O)c2ccc(Oc3ncccn3)cc2)cc1`, the activation is 5.5% (active).

For the molecule `Cc1ccc(NC(=O)c2sccc2C)cc1[N+](=O)[O-]`, the activation was 0%.

Regarding `O=C(Oc1ccccc1C(=S)N1CCCCC1)c1cc([N+](=O)[O-])cc([N+](=O)[O-])c1`, the activation is -0.2%. To `CCOC(=O)c1ccc(NC(=O)Cn2cnc3cc(C)c(C)cc32)cc1` belongs 3.2% (active); to `COc1ccc(CCNC(=O)c2ccc(CS(=O)(=O)c3ccc(Br)cc3)o2)cc1OC`, -0.2%. Regarding `COc1ccccc1C(=O)C(O)c1ccccc1OC` (stereo not given), the activation is 0.1%. Regarding `O=C(CNCc1ccc(F)cc1)Nc1ccccc1-c1ccccc1`, the activation was 0.6%.

Take `Cc1ccc(CSc2ccc(S(=O)(=O)N3CCCCC3)cn2)cc1`: the activation is 0.2%.

As to `O=S1(=O)CC(NCc2ccccc2)C(Nc2ccc(Cl)cc2)C1` (stereo not given), the activation is 0%.

As for `Cc1ccc(OCc2nnc(SC3CCc4ccccc4C3=O)n2C)cc1` (stereo not given), the activation was 0%. `CCOc1cc(CNCCN(C)C)c(Cl)cc1OCC(=O)NCCc1ccccc1`: the activation is 0.7%. To `CN(C)CCCNC(=O)/C=C/c1ccc(OCc2c(F)cccc2Cl)cc1` belongs 13.4% (active); to `CC(=O)Oc1cccc(N2C(=O)CC(Nc3ccc(N4CCOCC4)cc3)C2=O)c1` (stereo not given), 0.6%; to `Cc1ccc(F)c(S(=O)(=O)NC(=O)C2(C)CCN2C(=O)c2ccco2)c1` (stereo not given), -0.2%.

As to `OC(CN1C2=NCCCN2c2ccccc21)c1ccc(Br)cc1` (stereo not given), the activation was 0.6%. Then `CCCOc1ccc(C2NC(=O)NC(c3ccccc3)=C2C(C)=O)cc1OCC` (stereo not given), with -0.1%; and `COc1ccc(F)cc1S(=O)(=O)N1CCCCC1`, with -0.1%; and `Cn1nccc1C(=O)NC1CCCc2c1cnn2-c1ccc(F)cc1F` (stereo not given), with 5% (active). To `CN1CCCc2cc(C#N)c(=O)[nH]c21` belongs 0%; to `Cc1nc2nc[nH]n2c(=O)c1NC(=O)c1cccc(OCC(C)C)c1`, 0.1%. Then `COc1ccc(NC(=O)CSc2nnc(-c3ccccc3F)n2C2CC2)cc1S(N)(=O)=O`, with 6.3% (active); and `CCc1[nH]nc(C(=O)N2CCCC(CNS(=O)(=O)c3cccs3)C2)c1C` (stereo not given), with 0.1%; and `COCCNC(=O)C(OC(=O)c1cccs1)c1ccc(F)cc1` (stereo not given), with -0.1%. As to `COc1ccc(Cl)cc1NC(=O)NCC1CCN(Cc2ccccc2F)CC1`, the activation was 1%.

As to `CN(CC(=O)Nc1cccc(F)c1)C(=O)C1=COCCO1`, the activation was 0.1%. Then `O=S(=O)(c1ccc(Cl)cc1)c1nc(-c2ccccc2F)oc1NCCN1CCOCC1`, with 0.2%; and `O=C(C1CCCN(S(=O)(=O)c2ccc([N+](=O)[O-])cc2)C1)N1CCCCC1` (stereo not given), with 0.9%; and `Nc1scc[n+]1Cc1cccc2cccnc12`, with 1.9% (active). Then `O=C(CCNS(=O)(=O)c1ccc(Br)s1)NCc1ccccc1Cl`, with 0.5%; and `COc1ccc(OCc2cc(C(=O)N3CCCC3)no2)c2ccccc12`, with 0.3%; and `CN(O)C(=S)c1ccccc1`, with -0.2%. For the molecule `COc1cc(C(=O)NCCOC(=O)c2cccc(N(C)C)c2)cc(OC)c1OC`, the activation was 0%. For the molecule `OC(COc1ccc(F)cc1Cl)CN1CCc2ccccc2C1` (stereo not given), the activation was 0.1%.

On to `CN1CCN(S(=O)(=O)c2cccc(C(=O)Nc3sccc3C#N)c2)CC1`, for which the activation was 8.2% (active). As to `O=C1CC(Cc2ccccc2)C(=O)N1c1ccc(Cl)cn1` (stereo not given), the activation is -0.3%.

With `O=C(Nc1ccccc1F)c1cc(S(=O)(=O)N2CCCCC2)cs1`, the activation is 0%.
